Measured values: PubChem BioAssay

Assay: plasmodial surface anion channel blockers, osmotic lysis – cell-based, P. falciparum Indochina, OD700, 18 h, primary screen (AID 1157)
Conditions: P. falciparum Indochina infected erythrocytes, osmotic lysis OD700, 18 h; higher = more signal, called active from +8 up or from −8 down

z-score, inactive:
CO[C@H]1COC(=O)[C@H](CCSC)NC(=O)CC=C[C@@H](C)[C@H](OC)COC(=O)[C@@H](OCc2ccccc2)C=C[C@@H]1C 0.367, COC(=O)[C@H](C)NC(=O)CCC1CC(OC(=O)NCCc2ccc(F)cc2)CC2(CCCC(COC(=O)NCCc3ccccc3OC)O2)O1 (stereo partly specified) 0.15, CC(C)CN1CCc2nc(-c3ccccc3)c3c(c2C1)CO[C@@H](C)C3 0.615, CC(C)[C@@H](OCc1ccccc1)[C@H](C)CON=C1[C@H]2CCn3c(=O)n(-c4ccccc4)c(=O)n3[C@H]2[C@H](O)[C@@H]2O[C@H]12 0.245, CON=C(C)CCN1CCc2nc(-c3ccccc3)c(-c3ccccc3)cc2C1 0.808, COc1ccc(OC[C@H]2CN3[C@@H](CC[C@@H](C)[C@@H]3c3ccc(Br)cc3)C(=O)O2)cc1 0.343, O=C(NN=C1C[C@@H](O)[C@@H](O)[C@@H]2[C@@H]3C(=O)N(c4ccc(F)cc4F)C(=O)[C@@H]3CC[C@H]12)OCc1ccccc1 0.6, COC(=O)[C@H](C)NC(=O)CCC1CC(OC(=O)NCc2cccc3ccccc23)CC2(CCCC(COC(=O)NCc3ccccc3)O2)O1 (stereo partly specified) 0.0533, O=C1C2=CC[C@H]3C(=O)N(C4CCCCC4)C(=O)[C@H]3[C@H]2[C@H](O)[C@@H]2O[C@H]12 -1.56, C#CCCCON=C1C[C@@H](O)[C@@H](O)[C@@H]2[C@@H]3C(=O)N(C[C@@H]4CCCO4)C(=O)[C@@H]3CC[C@H]12 0.0603, O=C1[C@H]2CCn3c(=O)n(-c4ccccc4)c(=O)n3[C@H]2[C@H](O)[C@@H]2O[C@H]12 0.304, CC(=O)OC[C@H]1O[C@H](CC=NOCC[C@@H]2C=C[C@H](OC(C)=O)[C@@H](COC(C)=O)O2)C=C[C@@H]1OC(C)=O 0.219, CCCNC(=O)OC[C@H]1O[C@H](CCON=C[C@@H](C)[C@H](OCc2ccccc2)C(C)C)C=C[C@@H]1Oc1ccc(OC)cc1 -2.55, CC(CCC(=O)OC[C@H]1O[C@H](C#Cc2ccccc2)C=C[C@@H]1Oc1ccc(C)cc1)=NOC(C)CN1CCCCc2nc(C)c(C)cc21 (stereo partly specified) 0.662, CCN1C(=O)[C@H]2[C@H]3[C@H](O)[C@H](O)CC(=NNC(=O)OCc4ccccc4)[C@H]3CC[C@H]2C1=O 0.0338, CO[C@@H](C(C)C)[C@@H](C)C1OC(=O)CC1O (stereo partly specified) -0.121, CC(C)=NOC(C)CN1CCCc2nc(C)c(C)cc21 (stereo unspecified) 0.539, CO[C@@H]1[C@H](O)CO[C@H]1C=Cc1ccccc1 -0.0932, COc1ccc(O[C@H]2C=C[C@@H](C#Cc3ccccc3)O[C@@H]2CO)cc1 -0.144, CC(CCC(=O)OC[C@H]1O[C@H](C#Cc2ccccc2)C=C[C@@H]1Oc1ccc(C)cc1)=NOC[C@@H](C)[C@H](OCc1ccccc1)C(C)C 0.392, CC(CCN1CCc2nc(-c3ccccc3)c(-c3ccccc3)cc2C1)=NOC(C)CN1CCCc2nc(C)c(C)cc21 (stereo unspecified) 0.268, CCOC(=O)[C@H](CC(C)C)NC(=O)CCC1CC(OC(=O)NCc2ccc3c(c2)OCO3)CC2(CCCC(COC(=O)NCCc3ccc(Cl)cc3)O2)O1 (stereo partly specified) -0.144, CC(=O)OC[C@H]1O[C@@H](ON=C(C)CCC(=O)OC[C@H]2O[C@H](C#Cc3ccccc3)C=C[C@@H]2Oc2ccc(C)cc2)[C@H](OC(C)=O)[C@@H](OC(C)=O)[C@@H]1OC(C)=O 0.612, CC(C)CON=C1C[C@@H](O)[C@@H](O)[C@@H]2[C@@H]3C(=O)N(c4ccc(F)cc4F)C(=O)[C@@H]3CC[C@@H]12 -2.29, CCOC(=O)CCN1C(=O)[C@H]2[C@H]3[C@H](O)[C@H](O)CC(=NO[C@@H]4O[C@H](CO)[C@@H](O)[C@H](O)[C@H]4O)[C@H]3CC[C@H]2C1=O -0.0643, CCOC(=O)[C@H](Cc1ccccc1)NC(=O)CCC1CC(OC(=O)NCc2cccc3ccccc23)CC2(CCCC(COC(=O)NCCc3ccc(Cl)cc3)O2)O1 (stereo partly specified) -0.687, CCN1C(=O)[C@H]2[C@H]3[C@H](O)[C@H](O)CC(=NOC[C@@H](O)COCc4ccco4)[C@H]3CC[C@H]2C1=O 0.108, C#CCCCON=C1C[C@@H](O)[C@@H](O)[C@@H]2[C@@H]3C(=O)N(C4CCCCC4)C(=O)[C@@H]3CC[C@@H]12 0.132, COC(=O)[C@H](CCSC)NC(=O)CC=C[C@@H](C)CO -0.167, CCc1cc2c(nc1CC)CCN(CCC(C)=NO[C@@H]1O[C@H](COC(C)=O)[C@@H](OC(C)=O)[C@H](OC(C)=O)[C@H]1OC(C)=O)C2 -1.67, CO[C@H]1COC(=O)[C@H](C)COC(=O)[C@H](C)NC(=O)CC=C[C@H]1C -0.186, COC(=O)[C@H](C)NC(=O)CCC1CC(OC(=O)NCc2ccc3c(c2)OCO3)CC2(CCCC(COC(=O)NCCCN3CCCC3=O)O2)O1 (stereo partly specified) -0.169, COc1ccc(COC(=O)NN=C2C[C@@H](O)[C@@H](O)[C@@H]3[C@@H]4C(=O)N(C[C@@H]5CCCO5)C(=O)[C@@H]4CC[C@@H]23)cc1 0.18, COc1ccc(COC(=O)NN=C2C[C@@H](O)[C@@H](O)[C@@H]3[C@@H]4C(=O)N(C(C)(C)C)C(=O)[C@@H]4CC[C@@H]23)cc1 -0.0118, CCOC(=O)[C@H](CC(C)C)NC(=O)CCC1CC(OC(=O)NCc2ccc3c(c2)OCO3)CC2(CCCC(COC(=O)NCc3ccccc3)O2)O1 (stereo partly specified) 0.297, CC(C)[C@H](NC(=O)OC(C)(C)C)[C@@H](O)CC(=O)C(C)(C)C 0.126
